This is a sample that favours compounds with a hit; in the whole collection about 2.7% have one here.
HIF-2a inh = HIF-2a inhibition | 786-0 RCC cells HIF-2a reporter, luciferase luminescence, overnight | inhibition, % at 18.8 µM | 360,000 compounds, 0.72% hits | AID 624352;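 active = inhibition of the luminescence signal of 40% or more relative to plate controls, in a single-dose primary screen at 18.75 µM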
MITF TRPM1 inh = reduces MITF-dependent TRPM1 promoter luciferase signal | SK-MEL-5 TRPM1 promoter luciferase, 24 h | inhibition, % at 12.5 µM | 330,000 compounds, 0.83% hits | AID 488899;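 active = mean inhibition across replicates of 60% or more, whatever share of single replicates reaches that level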
Shn3 3UTR inh = Schnurri-3 reporter inhibition in Clone20 osteoblasts | Clone20 osteoblast Shn3 3'UTR firefly luciferase, 24 h | inhibition, % at 12.5 µM | 360,000 compounds, 0.52% hits | AID 588674;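 active = mean inhibition of at least 75% with every replicate also reaching 75%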;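 also: 0% = median of neutral control wells and 100% = pilot-screen positive control compound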
CF NFkB inh = cystic fibrosis NF-kB activation inhibition; KKLEB NF-kB-GFP reporter, PAF-induced, GFP fluorescence overnight; inhibition, % at 5 µM; 360,000 compounds, 0.86% hits; AID 588850;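 active = at least 50% inhibition at 5 µM, scaled per plate between neutral and stimulator controls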;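 also: PAF is a Pseudomonas aeruginosa culture filtrate used as stimulus; plate controls were PAF-stimulated DMSO wells for no effect and unstimulated DMSO wells for full effect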
Peg3 promoter = Peg3 promoter activity inhibition | 360,000 compounds, 1.7% hits | HeLa PEG-Prom luciferase reporter, luminescence, overnight | AID 588405 | inhibition, % at 20 µM;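 active = inhibition of at least 50% at 20 µM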
KKLEB cytotox = reduces viability of KKLEB cystic fibrosis airway cells; 360,000 compounds, 0.36% hits; activity change (cytotoxicity), % at 5 µM; KKLEB CF airway cells viability, ATPlite luminescence, overnight; active compounds read low; cells stimulated with P. aeruginosa culture filtrate;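 active = corrected activity change at or below -50% at 5 µM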
The depositor's hits bear a star.

Results for CCOC(=O)C(=Cc1ccc(Br)cc1)C(=O)OCC ?
HIF-2a inh: 24; MITF TRPM1 inh: 4; Shn3 3UTR inh: -10; CF NFkB inh: 52*; Peg3 promoter: 23; KKLEB cytotox: -31

Results for Nc1nc(N)c2cc(CNc3ccc(Cl)c(Cl)c3)ccc2n1 ?
HIF-2a inh: 10; Shn3 3UTR inh: inconclusive; CF NFkB inh: 45; Peg3 promoter: 110*; KKLEB cytotox: -26

How did O=C(N/N=C/c1ccccc1O)c1ccncc1 do in these assays?
HIF-2a inh: -1; MITF TRPM1 inh: 15; Shn3 3UTR inh: 20; CF NFkB inh: -8; Peg3 promoter: 17; KKLEB cytotox: 4

How did Cc1ccc(Nc2nc(NCc3ccco3)c3ccccc3n2)cc1 do in these assays?
HIF-2a inh: -130; MITF TRPM1 inh: -21; Shn3 3UTR inh: 96*; CF NFkB inh: 32; Peg3 promoter: 106*; KKLEB cytotox: -40

How did Cc1nc(Nc2nc(CSc3nc4ccccc4[nH]3)cc(=O)[nH]2)nc2ccccc12 do in these assays?
HIF-2a inh: -23; MITF TRPM1 inh: 7; Shn3 3UTR inh: 78; CF NFkB inh: 31; Peg3 promoter: 102*; KKLEB cytotox: 14

What do the screens show for `O=C(CN1c2ccccc2Sc2ccccc21)NNC(=O)Nc1cccc(Cl)c1`?
HIF-2a inh: 37; MITF TRPM1 inh: 2; Shn3 3UTR inh: 27; CF NFkB inh: 28; Peg3 promoter: 51*; KKLEB cytotox: -8

What do the screens show for `c1ccc(Nc2ncnc3sccc23)cc1`?
HIF-2a inh: -42; MITF TRPM1 inh: -11; Shn3 3UTR inh: -11; CF NFkB inh: 5; Peg3 promoter: -25; KKLEB cytotox: -2

What do the screens show for `Cc1ccc(N2CC(C(=O)Nc3cc(S(=O)(=O)N4CCCCC4)ccc3C)CC2=O)cc1` (stereo unspecified)?
HIF-2a inh: 9; Shn3 3UTR inh: 30; CF NFkB inh: -3; Peg3 promoter: 0; KKLEB cytotox: -4

What do the screens show for `NC1=NC[C@H](c2ccccc2)N1CCCCC1CCCCC1`?
HIF-2a inh: 7; MITF TRPM1 inh: 15; Shn3 3UTR inh: 82; CF NFkB inh: 5; Peg3 promoter: 100*; KKLEB cytotox: -26

What do the screens show for `CC1C/C(=N\Nc2ccc(S(N)(=O)=O)cc2[N+](=O)[O-])CC(C)(C)C1` (stereo unspecified)?
HIF-2a inh: 11; MITF TRPM1 inh: 1; Shn3 3UTR inh: -5; CF NFkB inh: 14; Peg3 promoter: 11; KKLEB cytotox: -8

How did COc1cc(Cl)ccc1OC1(C)CCN(Cc2cccn2-c2nccs2)C1 (stereo unspecified) do in these assays?
HIF-2a inh: 26; Shn3 3UTR inh: 27; CF NFkB inh: 3; Peg3 promoter: -5; KKLEB cytotox: -10

Results for COc1cccc(CNc2ncnc3ccc(-c4c(C)noc4C)cc23)c1 ?
HIF-2a inh: -24; MITF TRPM1 inh: 20; Shn3 3UTR inh: 45; CF NFkB inh: 11; Peg3 promoter: -38; KKLEB cytotox: -33

What do the screens show for `O=C1/C(=C/c2ccc([N+](=O)[O-])cc2)C=C(c2ccccc2)N1c1ccc(O)cc1`?
HIF-2a inh: -21; MITF TRPM1 inh: 68*; Shn3 3UTR inh: 20; CF NFkB inh: 28; Peg3 promoter: 15; KKLEB cytotox: -20

How did COc1cc(CNC(=O)Nc2nc(C(N)Cc3ccc(Cl)cc3)cs2)cc(OC)c1OC (stereo unspecified) do in these assays?
HIF-2a inh: 1; Shn3 3UTR inh: 54; CF NFkB inh: 22; Peg3 promoter: 86*; KKLEB cytotox: -9

How did CCN1CCc2c(sc(NC(=O)c3ccc(S(=O)(=O)N4CCOCC4)cc3)c2C(N)=O)C1 do in these assays?
HIF-2a inh: 12; MITF TRPM1 inh: -2; Shn3 3UTR inh: 3; CF NFkB inh: -42; Peg3 promoter: 5; KKLEB cytotox: 3

What do the screens show for `CC(=O)c1ccc(NC2=C(N3CCOCC3)C(=O)c3ccccc3C2=O)cc1`?
HIF-2a inh: -34; MITF TRPM1 inh: 18; Shn3 3UTR inh: -29; CF NFkB inh: -26; Peg3 promoter: -18; KKLEB cytotox: 8

What do the screens show for `CCCNC(=O)c1ccc2snnc2c1`?
HIF-2a inh: 17; MITF TRPM1 inh: 5; Shn3 3UTR inh: 6; CF NFkB inh: 11; Peg3 promoter: 6; KKLEB cytotox: 1

Results for COC(=O)c1ccc(N=c2sc(C(=O)OC)cc(=O)n2C)cc1 ?
HIF-2a inh: 25; MITF TRPM1 inh: 11; Shn3 3UTR inh: -18; CF NFkB inh: 9; Peg3 promoter: 33; KKLEB cytotox: -6

Results for Cc1cc(C)c(NC(=O)c2cccc(NC(=O)c3ccco3)c2)c(C)c1 ?
HIF-2a inh: 18; MITF TRPM1 inh: -7; Shn3 3UTR inh: 16; CF NFkB inh: -17; Peg3 promoter: 73*; KKLEB cytotox: 19

What do the screens show for `COc1cc([C@@H]2c3cc4c(cc3[C@H](O)[C@H]3COC(=O)[C@H]23)OCO4)cc(OC)c1OC`?
HIF-2a inh: 29; MITF TRPM1 inh: 61*; Shn3 3UTR inh: 10; CF NFkB inh: 51*; Peg3 promoter: -33; KKLEB cytotox: -28

What do the screens show for `COc1ccccc1-c1cc(C(F)(F)F)c(C#N)c(=O)[nH]1`?
HIF-2a inh: 7; MITF TRPM1 inh: 9; Shn3 3UTR inh: -18; CF NFkB inh: 7; Peg3 promoter: -1; KKLEB cytotox: -1

How did COc1ccc(C(=O)/C(C#N)=N/Nc2ccc([N+](=O)[O-])cc2)cc1 do in these assays?
HIF-2a inh: -1; MITF TRPM1 inh: 72*; Shn3 3UTR inh: 89*; CF NFkB inh: 56*; Peg3 promoter: 38; KKLEB cytotox: -33

What do the screens show for `COC(=O)c1cc(=O)n(Cc2ccc3c(c2)OCO3)c(=Nc2ccc(F)cc2)s1`?
HIF-2a inh: 0; MITF TRPM1 inh: 7; Shn3 3UTR inh: -5; CF NFkB inh: 28; Peg3 promoter: 51*; KKLEB cytotox: -8

What do the screens show for `CCOc1cccc(/C=N/NC(=O)c2cc(-c3cccn3C)n[nH]2)c1O`?
HIF-2a inh: -38; MITF TRPM1 inh: 44; Shn3 3UTR inh: 88*; CF NFkB inh: -8; Peg3 promoter: 40; KKLEB cytotox: 10

Results for CCOc1ccc(C(=O)OCCN(CC)CC)cc1 ?
HIF-2a inh: 17; MITF TRPM1 inh: 14; Shn3 3UTR inh: -20; CF NFkB inh: -13; Peg3 promoter: 6; KKLEB cytotox: -2

What do the screens show for `CCN(CC)c1ccc2cc(C(C)=O)c(=O)oc2c1`?
HIF-2a inh: -119; MITF TRPM1 inh: -9; Shn3 3UTR inh: 11; CF NFkB inh: 9; Peg3 promoter: -90; KKLEB cytotox: -8

How did Cn1cnc([N+](=O)[O-])c1NC(C)(C)C do in these assays?
HIF-2a inh: 18; MITF TRPM1 inh: -8; Shn3 3UTR inh: -12; CF NFkB inh: 0; Peg3 promoter: 20; KKLEB cytotox: -2

Results for O=C(NC1(Cc2ccccc2)CCN(Cc2ccc(-c3ccccc3)cc2)C1=O)c1ccccc1 (stereo unspecified) ?
HIF-2a inh: -1; MITF TRPM1 inh: -1; Shn3 3UTR inh: 79; CF NFkB inh: 9; Peg3 promoter: 85*; KKLEB cytotox: -17
